BCLXL inh: blocks human Bcl-xL binding to Bim BH3 peptide; Q07817; GST-Bcl-xL / FITC-Bim BH3 peptide fluorescence polarization; inhibition, % at 10.9 µM; 320,000 compounds, 0.7% hits;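 active = inhibition above the mean of all tested compounds plus 3 SD, cutoff set per campaign, cut at about 30% in these data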;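 also: 0% = DMSO wells and 100% = unlabeled Bim-BH3 peptide competitor; inhibitors lower millipolarization by displacing the labeled peptide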
Target sequence (Q07817 whole entry, looked up): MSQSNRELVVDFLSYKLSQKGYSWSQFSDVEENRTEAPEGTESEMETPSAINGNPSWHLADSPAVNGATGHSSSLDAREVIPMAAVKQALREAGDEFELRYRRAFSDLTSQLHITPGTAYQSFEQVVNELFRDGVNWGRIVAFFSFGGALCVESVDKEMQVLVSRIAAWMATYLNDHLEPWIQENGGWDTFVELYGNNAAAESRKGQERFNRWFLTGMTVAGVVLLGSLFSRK
Mcl-1 Bim block: human Bim-Mcl-1 interaction inhibition; Bead-based flow cytometry, Bim peptide-Mcl-1 binding; 190,000 compounds, 0.1% hits; inhibition, % at 10 µM; in the data active = inhibition above about 40%;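 also: 0% = no compound tracer wells and 100% = peptide blocker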
Target sequence (Q07820 whole entry, looked up): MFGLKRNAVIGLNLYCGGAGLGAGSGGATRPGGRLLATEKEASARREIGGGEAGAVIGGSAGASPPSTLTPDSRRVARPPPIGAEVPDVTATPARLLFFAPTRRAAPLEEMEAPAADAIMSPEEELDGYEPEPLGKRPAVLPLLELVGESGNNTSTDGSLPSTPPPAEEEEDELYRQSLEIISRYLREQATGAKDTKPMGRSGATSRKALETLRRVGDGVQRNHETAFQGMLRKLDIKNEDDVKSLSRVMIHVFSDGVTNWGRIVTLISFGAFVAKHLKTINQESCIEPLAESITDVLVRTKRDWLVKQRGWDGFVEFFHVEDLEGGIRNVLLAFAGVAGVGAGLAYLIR
Mcl1 Noxa PPI: disrupts binding of human Mcl-1 to Noxa peptide; 220,000 compounds, 1.5% hits; inhibition, % at 21.7 µM; TR-FRET Mcl-1/Noxa peptide binding, 2 h; Q07820;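 active = compounds that cut the protein-peptide binding signal by more than 50% relative to plate controls in a single-dose test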;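 also: His-tagged Mcl-1 with rhodamine Noxa BH3 peptide and terbium anti-His antibody; 0% = Mcl-1 plus Noxa peptide wells and 100% = peptide-only wells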
Mcl1 Bid PPI: disrupts binding of human Mcl-1 to Bid peptide; Q07820; TR-FRET Mcl-1/Bid-Dy647 peptide binding, 1536-well; inhibition, % at 21.7 µM; 220,000 compounds, 0.97% hits; AID 1021;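 active = compounds that cut the binding signal by more than half at the single screening dose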;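 also: His-tagged Mcl-1 with europium anti-His antibody binding Bid BH3 peptide; 0% = Mcl-1 plus peptide wells and 100% = peptide-only wells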
GLD-1 RNA inh: GLD-1-TGE RNA interaction inhibition (C. elegans); Q17339; purified GLD-1 + fluorescein TGE RNA, fluorescence polarization; inhibition, % at 5.96 µM; 320,000 compounds, 0.44% hits;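 active = percent inhibition above a per-plate cutoff, the plate mean of test compounds plus 3 SD, cut at about 30% in these data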;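 also: 0% = DMSO wells with GLD-1 and probe and 100% = wells lacking GLD-1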
MCL1-BIM inh: disrupts human MCL1 binding to BIM-BH3 peptide; GST-MCL1 / FITC-Bim-BH3 fluorescence polarization; 320,000 compounds, 0.68% hits; AID 2057; Q07820; inhibition, % at 10.9 µM;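 active = inhibition above the mean inhibition of all tested compounds plus 3 SD, set per campaign, cut at about 40% in these data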;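 also: 0% = DMSO wells and 100% = unlabeled Bim-BH3 peptide control; higher means more loss of mP so more displacement of Bim peptide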
BCLXL inh confirm: counter-screen for MCL1 inhibitors: confirmation of human Bcl-xL inhibitors; shares compounds with MCL1-BIM inh; GST-Bcl-xL / FITC-Bim BH3 peptide FP binding; inhibition, % at 10.9 µM; 1,700 compounds, 54% hits;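 active = inhibition above a cutoff equal to the mean inhibition of all tested compounds plus 3 SD, cut at about 30% in these data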;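 also: 0% = DMSO wells and 100% = unlabeled Bim BH3 control peptide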
MCL1 BIM confirm: MCL1-BIM-BH3 interaction inhibition, confirmation; shares compounds with MCL1-BIM inh; GST-MCL1 / FITC-Bim-BH3 fluorescence polarization; inhibition, % at 10.9 µM; 1,700 compounds, 61% hits;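 active = inhibition above the average of all tested compounds plus 3 SD, cut at about 40% in these data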;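 also: 0% = DMSO wells and 100% = unlabeled Bim-BH3 control peptide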
Active calls of the source: *; · = no result shown; + = active, no number. Sampled rows, rich in hits. Any-hit rate of the full collection: about 2.3%.

SMILES	BCLXL inh	Mcl-1 Bim block	Mcl1 Noxa PPI	Mcl1 Bid PPI	GLD-1 RNA inh	MCL1-BIM inh	BCLXL inh confirm	MCL1 BIM confirm
Cn1c(=O)c2[nH]c(-c3ccccc3Cl)c(O)c2n(C)c1=O	114.7*	-6.0	16.5	-7.7	151.8*	134.0*	48.6*	77.2*
COc1ccc(-c2ccc3c(c2)S(=O)(=O)c2cccc(C(=O)N4CCN(c5c(Cl)cncc5Cl)CC4)c2C3=O)cc1OC	·	·	·	·	-9.7	·	·	·
CCCOc1cccc(C2C(C(=O)c3ccco3)=C(O)C(=O)N2c2nnc(C)s2)c1 (stereo unspecified)	40.6*	·	·	·	55.8*	53.7*	55.8*	72.3*
O=C(CCN1C(=O)/C(=C/c2ccccc2)SC1=S)NNC(=O)c1cccnc1	4.6	0.0	19.3	-1.0	5.2	4.5	·	·
Nc1ccccc1C(=O)NNc1c2ccccc2nc2ccccc12	12.8	·	42.3	-44.4	-7.8	12.9	·	·
O=C(NCc1ccccc1)c1ccc2nc(-c3ccco3)c(-c3ccco3)nc2c1	46.1*	4.0	101.7*	11.8	15.1	81.2*	42.5*	69.4*
CCC(=O)NC1=C(NC(C)c2ccccc2)C(=O)c2ccccc2C1=O (stereo unspecified)	2.4	0.0	24.3	4.8	-0.2	-1.3	·	·
Cc1ccc(-c2cc(C(=O)NCc3ccco3)c3ccccc3n2)o1	19.6	0.0	66.1*	0.6	22.0	51.4*	30.3*	58.4*
CCC(C)Sc1ccc([C@@H]2[C@@H]3C(=O)N(CC)C(=O)[C@@H]3[C@]3(C(=O)OC)CCCCN23)cc1 (stereo partly specified)	·	·	·	·	6.8	·	·	·
O=C(CCN1C(=O)/C(=C\C=C\c2ccccc2)SC1=S)Nc1ccccc1C(=O)O	24.6	·	·	·	-0.8	42.6*	15.3	11.5
CN1C(=O)/C(=C/c2ccc(-c3ccccc3[N+](=O)[O-])o2)SC1=Nc1ccc(Cl)c(C(=O)O)c1	43.7*	47.0*	108.2*	34.4	25.5	74.1*	23.0	39.9
Cc1cc(C(=O)Nc2ccc([N+](=O)[O-])cn2)cs1	2.2	·	·	·	5.0	1.7	·	·
Cc1ccc(NC(=O)COC(=O)c2ccc(CN3CCCC3=O)cc2)c(Cl)c1	2.5	·	·	·	0.5	-5.5	·	·
COc1cccc(C(=O)Nc2ccc3c(c2)C(=O)c2ccccc2C3=O)c1	17.2	5.0	75.4*	73.5*	1.3	77.1*	8.2	34.2
O=C(c1nc2n(n1)C(c1ccc(Cl)cc1)C=C(c1ccccc1)N2)N1CCOCC1 (stereo unspecified)	65.2*	-4.0	-1.3	-8.7	47.8*	75.3*	70.9*	89.0*
COCCNc1nnc(SCC(=O)NNC(=O)c2ccc([N+](=O)[O-])cc2)s1	-1.1	·	·	·	5.3	74.6*	-2.8	7.5
Cc1csc(NC(=O)c2cc(-c3ccco3)nc3ccccc23)n1	19.4	-2.0	98.7*	12.5	-4.3	39.9*	20.7	60.3*
Cn1c(=O)c2[nH]c(-c3ccccc3)c(O)c2n(C)c1=O	+	-2.0	26.6	-70.5	+	+	142.1*	159.4*
O=[N+]([O-])c1ccc(C23CC4CC(CC(O)(C4)C2)C3)cc1	-3.7	·	·	·	4.7	-4.6	·	·
Cc1ccccc1Nc1nc(NCc2ccco2)c2ccccc2n1	2.9	2.0	44.9	-13.8	8.5	3.2	·	·
Cc1ccc(-n2c(C)cc(/C=C3\SC(=O)NC3=O)c2C)cc1	1.0	·	·	·	-2.6	-3.8	·	·
CCOC(=O)c1c(S(=O)(=O)Nc2ccc(C)cn2)c(C)n(C)c1C	1.1	·	·	·	6.2	-0.2	·	·
NC(=O)c1ccc(SCC(=O)OCC(=O)N2CCN(C(=O)c3ccco3)CC2)c([N+](=O)[O-])c1	7.2	·	·	·	3.5	-0.2	·	·
CC(C)(C)c1nc2ccccc2c2nnc(SCC(=O)Nc3nccs3)n12	1.7	1.0	17.9	-6.7	-3.1	2.5	·	·
O=C1/C(=C/c2ccncc2)SC(=S)N1Cc1ccccc1	3.4	·	5.1	3.7	-0.9	10.8	·	·
SMILES	BCLXL inh	Mcl-1 Bim block	Mcl1 Noxa PPI	Mcl1 Bid PPI	GLD-1 RNA inh	MCL1-BIM inh	BCLXL inh confirm	MCL1 BIM confirm
Cc1cc(C=C2C(=O)c3ccccc3C2=O)c(C)n1-c1cccc(C(=O)O)c1	11.2	2.0	30.8	-44.0	1.9	3.4	·	·
Cc1nnc(NC(=O)c2cc(-c3ccco3)nc3ccccc23)s1	26.0	·	·	·	-3.6	65.5*	7.0	32.6
O=C(NCN1CCN(c2ccccc2)CC1)c1cnccn1	3.2	·	·	·	3.4	140.1*	6.8	6.2
COC(=O)c1ccccc1NC(=O)c1ccc2c(c1)OCCCO2	-1.9	·	·	·	0.6	2.6	·	·
CCCn1c(/C=C/c2cc[n+](C)cc2)nc2ccccc21	67.1*	·	·	·	30.4	71.5*	52.5*	56.1*
COCCN=c1scc(-c2cccs2)n1/N=C/c1ccc(O)c(O)c1O	13.5	4.0	89.3*	-64.9	2.5	48.6*	64.9*	93.5*
O=C(c1ccc2nc(-c3ccco3)c(-c3ccco3)nc2c1)N1CCN(c2ncccn2)CC1	38.4*	8.0	100.4*	-47.0	14.9	80.8*	34.9*	50.2*
O=C1c2ccccc2-c2onc3ccc(NCCCn4ccnc4)c1c23	+	63.0*	-281.2	59.9*	197.8*	+	181.0*	199.8*
COc1ccc(-c2ccc(CCC(=O)O)n2CC(=O)Nc2ccccc2C)cc1	6.8	·	·	·	-3.4	7.5	·	·
CN(Cc1cccc(F)c1)C(=O)c1ccc2c(=O)n3c(nc2c1)CCC3	2.1	·	·	·	7.1	0.2	·	·
O=C(Nc1ccccc1)c1ccc2nc(-c3ccco3)c(-c3ccco3)nc2c1	27.3	13.0	100.9*	32.2	12.4	40.0*	29.9	46.6*
O=C(NCC1CCCO1)c1ccc2c(c1)S(=O)(=O)c1ccccc1C2=O (stereo unspecified)	-1.4	·	·	·	2.7	-2.0	·	·
COc1ccc(C2/C(=C(/O)c3ccc(Br)cc3)C(=O)C(=O)N2C)cc1OC (stereo unspecified)	-1.0	·	·	·	6.1	-6.4	·	·
c1cncc(Nc2c3ccccc3nc3ccccc23)c1	7.9	·	·	·	10.6	9.8	·	·
O=C(O)CCCN1C(=O)/C(=C/C=C/c2ccco2)SC1=S	46.5*	·	94.3*	34.2	1.9	80.1*	24.6	31.1
COc1ccc(OC)c(-c2nnc(SCC(=O)N3CCCC3)o2)c1	-7.9	·	·	·	3.6	-9.7	·	·
O=c1[nH]n2c(=O)c3c([nH]c2c1N=Nc1cccc(Cl)c1)CCC3	27.5	2.0	57.6*	-169.8	17.1	42.4*	17.8	39.8
CN1C(=O)c2cccc3c(N(C)C)ccc(c23)C1=O	74.6*	·	·	·	10.3	88.7*	31.3*	32.7
CCC(=O)Nc1nc2n(n1)C(c1ccc(OC)cc1)C=C(c1ccccc1)N2 (stereo unspecified)	59.9*	-3.0	15.7	-31.1	51.2*	59.6*	74.9*	91.8*
